# Screens deposited in PubChem BioAssay by National Center for Advancing Translational Sciences (NCATS).
# MCF10A rereplic: inducers of DNA re-replication in MCF 10A breast cells. MCF 10A DNA re-replication, Hoechst nuclear intensity, 48 h. Potency, µM (highest dose often 46.1 µM), for the others: top-dose activity, positive = re-replication, most hits filed as activators. 350,000 compounds, 2.9% hits. AID 624296; further: % of control where 0% means no effect; nearly all actives have a fitted effect of over 50% in size
# HT1080 IDH1KD tx: toxicity to HT-1080 IDH1 knockdown cells (counter line); HT-1080 IDH1 knockdown viability, ATP luminescence, 48 h; Potency, µM (series often up to 46.1 µM), for inactives: top-dose activity, negative = toxicity, hits mostly cytotoxic; 360,000 compounds, 2% hits; AID 686971;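 further: 0% = DMSO wells and -100% = cell-free medium wells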
#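 Viability of IDH1-knockdown HT-1080 fibrosarcoma cells was assessed by CellTiter-Glo after 48 h at 37 °C with titrated compound; concentration-effect curves were classified by fit quality and response size.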
# HT1080NT lethal: kills 2HG-producing HT-1080-NT fibrosarcoma cells | 360,000 compounds, 1.6% hits | Potency, µM (series often up to 46.1 µM), for the others: top-dose activity, negative = less viability, most hits filed as cytotoxic | AID 686970 | HT-1080-NT fibrosarcoma viability, CellTiter-Glo ATP luminescence, 48 h;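 further: NT is the 2HG producing partner of a matched IDH1 knockdown line; 0% = DMSO-treated cells and -100% = media-only wells without cells; nearly all actives have a fitted effect of over 55% in size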
#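 Fibrosarcoma NT cells, 750 per well in 5% FBS RPMI, were exposed to compound for 48 hours. Viability: CellTiter-Glo luminescence.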
# KB-V1 cytotox: kills drug-selected multidrug resistant KB-V1 cells; 400,000 compounds, 3.4% hits; Potency, µM (highest dose often 46.1 µM), hits mostly cytotoxic; KB-V1 MDR cells viability, CellTiter-Glo, 72 h; further: on the % scale 0 is the no-effect control and ±100 the full control effect; nearly all actives have a fitted effect of over 60% in size
#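 Potencies derive from concentration-effect curves fitted to normalized luminescence (CellTiter-Glo) of KB-V1 cells treated for 72 h at 37 degrees C in phenol-red-free DMEM containing 10% FBS.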
# KB-3-1 cytotox: kills parental KB-3-1 adenocarcinoma cells; KB-3-1 viability, CellTiter-Glo ATP luminescence, 72 h; Potency, µM (top dose mostly 46.1 µM), actives largely listed as cytotoxic; 400,000 compounds, 1.4% hits; further: on the % scale 0 is the no-effect control and ±100 the full control effect; nearly all actives have a fitted effect of over 60% in size
#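 Cytotoxicity measured as CellTiter-Glo luminescence after 72 h at 37 C. Compound titrations were pinned onto drug-naive KB-3-1 parental adenocarcinoma cells grown in DMEM with 10% FBS, and normalized data fitted to concentration-response curves.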
# SW480 rerep: inducers of DNA re-replication in SW480 colon cancer cells; Potency, µM (top dose mostly 46.1 µM), for inactives: at the top dose re-replication activation, usual class: activators; SW480 DNA re-replication, Hoechst DNA content imaging, 48 h; 340,000 compounds, 1.8% hits; further: % of control where 0% means no effect; nearly all actives have a fitted effect of over 55% in size
#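 250 cells/well; 23 nL cpd via pin tool; 48 hr, 37 C, 5% CO2; Hoechst 40 min; imager read of total nuclear intensity, ex 405/em 500-530 nm.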
# * marks the source's active call; other numbers are inactive results; i = inactive; ? = inconclusive; · = no result shown; [ ] = remark or other dose. Most compounds without a hit are left out; they make up all but 7.9% or so of the library. The call rests on the fitted dose curve; in most records, active means well fitted curve in the direction sought with a large enough effect; inconclusive means small, poorly fitted or top-dose-only effect, or another doubt; inactive means no such curve, though single readings can be large; an effect the other way counts as inactive or inconclusive. Potency means the concentration at half of the fitted maximal effect.
SMILES,MCF10A rereplic,HT1080 IDH1KD tx,HT1080NT lethal,KB-V1 cytotox,KB-3-1 cytotox,SW480 rerep
Cc1nn2c(N3CCN(C(=O)c4ccco4)CC3)cc(C(C)(C)C)nc2c1-c1ccccc1,-3.4%,-5.1%[9.24 µM],-5.2%,18.4µM*,?,-5.8%
CCOC(=O)c1c(C)nc(C)c(C(=O)OCC)c1-c1ccc(OC)cc1,-14.3%,3.2%,15.3%,i,i,-1.4%
Cc1ccc2c(c1)Oc1ccc(NC(=O)CCl)cc1C(=O)N2,5.8µM*,2.91µM*,3.66µM*,9.2µM*,5.8µM*,2.31µM*
COc1ccc(NC(=O)NCc2cccn2Cc2ccc(F)cc2)cc1OC,·,·,·,i,i,·
Cc1cccn2c(=O)c3cc(C(=O)NCC4CCCO4)c(=N)n(CC4CCCO4)c3nc12 (centres undefined),4.61µM*,-3.2%,7.2%,i,i,3.66µM*
Cc1ccc(C(=O)N/N=C/c2cn(Cc3ccccc3)c3ccccc23)cn1,?,-24.2%,-17.8%,?,16.4µM*,?
O=C(O)c1ccccc1C(=O)N1CCN(Cc2ccc3c(c2)OCO3)CC1,7.0%,18.5%,18.3%,i,i,3.0%
COC(=O)N1CCCCC1c1cc(C(=O)Nc2ccc(OC)cc2C)no1 (centres undefined),·,-0.4%,24.2%,i,i,·
CCOC(=O)c1c(SCC(=O)Nc2nccs2)nc(C)c(C)c1C,16.4µM*,-1.6%,8.1%,·,·,28.0%
COc1ccc(C(=O)Nc2nc3n(n2)C(c2ccc(Cl)cc2)C=C(c2ccccc2)N3)cc1OC (centres undefined),·,·,·,i,i,·
Cc1ccc(C(C)C)c(OCC(=O)Nc2c(C(=O)c3ccc(F)cc3)oc3ccccc23)c1,·,·,·,i,i,·
CC(C)Oc1ccc(CNC(=O)c2ccc3c(c2)N(C)C(=O)C2CCCCN32)cc1 (centres undefined),·,·,·,i,i,·
O=C1CCn2nc(-c3ccc(Cl)cc3)cc2N1,-5.5%,11.7%,-2.1%,?,1.84µM*,-6.9%
Cc1ccccc1/C=N/NC(=O)Cc1ccc(Cl)cc1,?,-12.6%,-16.5%,i,i,-9.1%
CCCCCN(C(=O)CCC(=O)OCc1ccc(C(C)C)cc1)c1c(N)n(CCCC)c(=O)[nH]c1=O,23.1µM*,-14.0%,-5.5%,i,i,22.3%
Cc1nnc(SCc2nnc(-c3cccs3)o2)n1C1CCCCC1,0.8%,1.4%,4.6%,?,i,-34.4%
CS(=O)(=O)c1ccc(C(=O)OCC(=O)N2CCN(CCC3CCCCC3)CC2)cc1[N+](=O)[O-],·,·,·,23.1µM*,6.51µM*,·
CC(=O)OCC1(C)CN(c2ccccc2)N(C(C)=O)C1=O (centres undefined),8.9%,?,20.6µM*,i,i,-3.4%
CN(C)C(=O)CSc1nnc(-c2cc(-c3cccs3)nc3ccccc23)o1,10.3µM*,-6.6%,-0.3%,?,i,?
CS(=O)(=O)N1CCCC(C(=O)N2CCc3ccccc3C2)C1 (centres undefined),2.91µM*,-2.5%,-1.7%,i,i,10.3µM*
COC(=O)c1sccc1NC(=O)CSc1ccccc1N,?,-3.5%,-6.3%,i,i,-54.1%
Cc1ccc(C)c(-n2nnc3ccccc3c2=O)c1,·,3.3%,3.1%,?,i,·
CN(C)Cc1c(O)ccc2c(=O)c(-c3ccc(Cl)cc3)coc12,-0.5%,7.5%,9.7%,i,i,?
COc1ccccc1NNC(=O)c1cc(C(C)(C)C)nn1Cc1ccccc1,16.9%,-9.8%,-2.1%,?,i,9.9%
